In PubChem BioAssay (NCATS):
Records with an inconclusive call do not appear. The source made the active and inactive calls. The call rests on the fitted dose curve; in most records, active means well fitted cell-killing curve with a large enough effect; inconclusive means small, poorly fitted or top-dose-only effect, or effect the other way; inactive means flat fitted curve, though single readings scatter.

Key:
Test in all cases: Primary qHTS to identify gynecologic anti-cancer compounds using libraries of approved drugs and bioactive compounds (AID 1345084); further: nearly all actives have a fitted effect of over 55% in size
C33A = conditions: Gynecologic cancer cell panel viability, ATPlite luminescence, 48 h; series mostly up to 57.5 µM
Procedure, shortened: (§1)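 In this quantitative HTS, cell killing is estimated from loss of ATP-dependent luciferase light. Cells see five compound concentrations over a 48 h exposure.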

CAOV3 = conditions: Gynecologic cancer cell panel viability, ATPlite luminescence, 48 h; series mostly up to 57.5 µM
Procedure, shortened: as §1

CASKI = conditions: Gynecologic cancer cell panel viability, ATPlite luminescence, 48 h; series mostly up to 57.5 µM
Procedure, shortened: as §1

Es-2 = conditions: Gynecologic cancer cell panel viability, ATPlite luminescence, 48 h; series mostly up to 57.5 µM
Procedure, shortened: as §1

HeLa = conditions: Gynecologic cancer cell panel viability, ATPlite luminescence, 48 h; series mostly up to 57.5 µM
Procedure, shortened: as §1

Hek293T = conditions: Gynecologic cancer cell panel viability, ATPlite luminescence, 48 h, control line for the selectivity index; series mostly up to 57.5 µM
Procedure, shortened: as §1

JEG-3 = conditions: Gynecologic cancer cell panel viability, ATPlite luminescence, 48 h; series mostly up to 57.5 µM
Procedure, shortened: as §1

OV90 = conditions: Gynecologic cancer cell panel viability, ATPlite luminescence, 48 h; series mostly up to 57.5 µM
Procedure, shortened: as §1

PA-1 = conditions: Gynecologic cancer cell panel viability, ATPlite luminescence, 48 h; series mostly up to 57.5 µM
Procedure, shortened: as §1

SKOV3 = conditions: Gynecologic cancer cell panel viability, ATPlite luminescence, 48 h; series mostly up to 57.5 µM
Procedure, shortened: as §1

Tov-21-G = conditions: Gynecologic cancer cell panel viability, ATPlite luminescence, 48 h; series mostly up to 57.5 µM
Procedure, shortened: as §1

Tov112D = conditions: Gynecologic cancer cell panel viability, ATPlite luminescence, 48 h; series mostly up to 57.5 µM
Procedure, shortened: as §1
On the % scale 0 is the no-effect control and ±100 the full control effect.

C=C1CC23CC1CCC2C12OC(=O)C(C)(CCC1O)C2C3C(=O)O (stereo not drawn)
inactive: Potency (C33A) | Potency (CAOV3) | Potency (CASKI) | Potency (Es-2) | Potency (HeLa) | Potency (Hek293T) | Potency (JEG-3) | Potency (OV90) | Potency (PA-1) | Potency (SKOV3) | Potency (Tov-21-G) | Potency (Tov112D)

C=C[C@H]1C(O[C@@H]2O[C@H](CO)[C@@H](O)[C@H](O)[C@H]2O)OC=C2C(=O)N3CCc4c([nH]c5ccccc45)C3CC21 (stereo partly drawn)
inactive: Potency (C33A) | Potency (CAOV3) | Potency (CASKI) | Potency (Es-2) | Potency (HeLa) | Potency (Hek293T) | Potency (JEG-3) | Potency (OV90) | Potency (PA-1) | Potency (SKOV3) | Potency (Tov-21-G) | Potency (Tov112D)

CC(C)(F)C[C@@H](N[C@@H](c1ccc(-c2ccc(S(C)(=O)=O)cc2)cc1)C(F)(F)F)C(=O)NC1(C#N)CC1
inactive: Potency (C33A) | Potency (CAOV3) | Potency (CASKI) | Potency (Es-2) | Potency (HeLa) | Potency (Hek293T) | Potency (JEG-3) | Potency (OV90) | Potency (PA-1) | Potency (SKOV3) | Potency (Tov-21-G) | Potency (Tov112D)

O=C(O)c1cc(I)ccc1NC(=O)[C@H](Cc1ccccc1)NCc1ccccc1
inactive: Potency (C33A) | Potency (CAOV3) | Potency (CASKI) | Potency (Es-2) | Potency (HeLa) | Potency (Hek293T) | Potency (JEG-3) | Potency (OV90) | Potency (PA-1) | Potency (SKOV3) | Potency (Tov-21-G) | Potency (Tov112D)

C[C@@H]1O[C@@H](OC[C@H]2O[C@@H](OC(CCCCc3ccc(O)cc3)CCc3ccc(O)cc3)[C@H](O)[C@@H](O)[C@@H]2O)[C@H](O)[C@H](O)[C@H]1O (stereo partly drawn)
inactive: Potency (C33A) | Potency (CAOV3) | Potency (CASKI) | Potency (Es-2) | Potency (HeLa) | Potency (Hek293T) | Potency (JEG-3) | Potency (OV90) | Potency (PA-1) | Potency (SKOV3) | Potency (Tov-21-G) | Potency (Tov112D)

CC1(C)CC[C@]2(CO[C@@H]3O[C@H](CO)[C@@H](O)[C@H](O)[C@H]3O)[C@@H](O)C[C@]3(C)C(=CCC4[C@@]5(C)CC[C@H](O[C@@H]6O[C@H](CO[C@@H]7O[C@H](CO[C@@H]8OC[C@@H](O)[C@H](O)[C@H]8O)[C@@H](O)[C@H](O)[C@H]7O)[C@@H](O)[C@H](O)[C@H]6O)C(C)(C)C5CC[C@]43C)[C@@H]2C1 (stereo partly drawn)
inactive: activity change, negative = cytotoxicity (C33A) 4.63% [at 11.6 µM] | activity change, negative = cytotoxicity (CAOV3) 5.01% [at 11.6 µM] | activity change, negative = cytotoxicity (CASKI) -3.94% [at 11.6 µM] | activity change, negative = cytotoxicity (Es-2) 4.96% [at 11.6 µM] | activity change, negative = cytotoxicity (HeLa) -7.27% [at 11.6 µM] | activity change, negative = cytotoxicity (Hek293T) 1.89% [at 11.6 µM] | activity change, negative = cytotoxicity (JEG-3) 1.67% [at 11.6 µM] | activity change, negative = cytotoxicity (OV90) -3.63% [at 11.6 µM] | activity change, negative = cytotoxicity (PA-1) -8.81% [at 11.6 µM] | activity change, negative = cytotoxicity (SKOV3) -1.91% [at 11.6 µM] | activity change, negative = cytotoxicity (Tov-21-G) 4.01% [at 11.6 µM] | activity change, negative = cytotoxicity (Tov112D) -1.63% [at 11.6 µM]

C=C1[C@H](OC(C)=O)[C@H]2[C@@H](OC(C)=O)[C@](C)(OC(C)=O)C[C@]2(OC(C)=O)C(=O)[C@H](C)/C=C/C(C)(C)C(=O)[C@H](OC(=O)C(C)C)[C@H]1OC(C)=O
inactive: Potency (C33A) | Potency (CAOV3) | Potency (CASKI) | Potency (Es-2) | Potency (HeLa) | Potency (Hek293T) | Potency (JEG-3) | Potency (OV90) | Potency (PA-1) | Potency (SKOV3) | Potency (Tov-21-G) | Potency (Tov112D)

COc1c2c(c(C)c3c1C(=O)OC3)OC1(C)CC(O)C34OC(OC)(OC3(C)C)C(O)CC4(C)C1C2 (stereo not drawn)
inactive: Potency (C33A) | Potency (CAOV3) | Potency (CASKI) | Potency (Es-2) | Potency (HeLa) | Potency (Hek293T) | Potency (JEG-3) | Potency (OV90) | Potency (PA-1) | Potency (SKOV3) | Potency (Tov-21-G) | Potency (Tov112D)

CC1(C)CCCC2(C)C(CO)C(CO)=CCC12 (stereo not drawn)
inactive: Potency (C33A) | Potency (CAOV3) | Potency (CASKI) | Potency (Es-2) | Potency (HeLa) | Potency (Hek293T) | Potency (JEG-3) | Potency (OV90) | Potency (PA-1) | Potency (SKOV3) | Potency (Tov-21-G) | Potency (Tov112D)

C=C[C@H]1[C@H](O[C@@H]2O[C@H](CO)[C@@H](O)[C@H](O)[C@H]2O)OC=C(C(=O)OC)[C@H]1CC(=O)O
inactive: Potency (C33A) | Potency (CAOV3) | Potency (CASKI) | Potency (Es-2) | Potency (HeLa) | Potency (Hek293T) | Potency (JEG-3) | Potency (OV90) | Potency (PA-1) | Potency (SKOV3) | Potency (Tov-21-G) | Potency (Tov112D)

CC(C)C(=O)OC[C@H]1O[C@H](O[C@H]2O[C@H](CO)[C@@H](O)[C@H](O)[C@H]2O)[C@H](O)[C@@H](O)[C@@H]1O
inactive: Potency (C33A) | Potency (CAOV3) | Potency (CASKI) | Potency (Es-2) | Potency (HeLa) | Potency (Hek293T) | Potency (JEG-3) | Potency (OV90) | Potency (PA-1) | Potency (SKOV3) | Potency (Tov-21-G) | Potency (Tov112D)

CC1=C(CCC(C)O[C@@H]2O[C@H](CO)[C@@H](O)[C@H](O)[C@H]2O)C(C)(C)CCC1=O (stereo partly drawn)
inactive: Potency (C33A) | Potency (CAOV3) | Potency (CASKI) | Potency (Es-2) | Potency (HeLa) | Potency (Hek293T) | Potency (JEG-3) | Potency (OV90) | Potency (PA-1) | Potency (SKOV3) | Potency (Tov-21-G) | Potency (Tov112D)

C/C=C1\[C@H](O[C@@H]2O[C@H](CO)[C@@H](O)[C@H](O)[C@H]2O)OC=C(C(=O)OC)[C@H]1CC(=O)OC[C@H]1O[C@@H](OCCc2ccc(O)cc2)[C@H](O)[C@@H](O)[C@@H]1O
inactive: Potency (C33A) | Potency (CAOV3) | Potency (CASKI) | Potency (Es-2) | Potency (HeLa) | Potency (Hek293T) | Potency (JEG-3) | Potency (OV90) | Potency (PA-1) | Potency (SKOV3) | Potency (Tov-21-G) | Potency (Tov112D)

CCn1cc(NC(=S)Nc2cc(Cl)ccc2OC)c(C(N)=O)n1
inactive: Potency (C33A) | Potency (CAOV3) | Potency (CASKI) | Potency (Es-2) | Potency (HeLa) | Potency (Hek293T) | Potency (JEG-3) | Potency (OV90) | Potency (PA-1) | Potency (SKOV3) | Potency (Tov-21-G) | Potency (Tov112D)
